# Results as given in article PMC4336329 (PLoS ONE, 2015).
# Out of some 310,000 compounds screened, about 14,000 (4.5%) showed an effect of 50% or more. Effects have a minus sign here. The entries come from a sample that favours strong results as a whole.
# Target: human ether-à-go-go-related gene (hERG) potassium channel (human, UniProt Q12809)
# Experiment: primary screen, population patch clamp on CHO cells stably expressing hERG; higher = less effect of the substance
# 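Further: peak tail current of the secondary pulse compared with the same well before compound.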
# Chain of human ether-à-go-go-related gene (hERG) potassium channel (Q12809 whole entry, looked up): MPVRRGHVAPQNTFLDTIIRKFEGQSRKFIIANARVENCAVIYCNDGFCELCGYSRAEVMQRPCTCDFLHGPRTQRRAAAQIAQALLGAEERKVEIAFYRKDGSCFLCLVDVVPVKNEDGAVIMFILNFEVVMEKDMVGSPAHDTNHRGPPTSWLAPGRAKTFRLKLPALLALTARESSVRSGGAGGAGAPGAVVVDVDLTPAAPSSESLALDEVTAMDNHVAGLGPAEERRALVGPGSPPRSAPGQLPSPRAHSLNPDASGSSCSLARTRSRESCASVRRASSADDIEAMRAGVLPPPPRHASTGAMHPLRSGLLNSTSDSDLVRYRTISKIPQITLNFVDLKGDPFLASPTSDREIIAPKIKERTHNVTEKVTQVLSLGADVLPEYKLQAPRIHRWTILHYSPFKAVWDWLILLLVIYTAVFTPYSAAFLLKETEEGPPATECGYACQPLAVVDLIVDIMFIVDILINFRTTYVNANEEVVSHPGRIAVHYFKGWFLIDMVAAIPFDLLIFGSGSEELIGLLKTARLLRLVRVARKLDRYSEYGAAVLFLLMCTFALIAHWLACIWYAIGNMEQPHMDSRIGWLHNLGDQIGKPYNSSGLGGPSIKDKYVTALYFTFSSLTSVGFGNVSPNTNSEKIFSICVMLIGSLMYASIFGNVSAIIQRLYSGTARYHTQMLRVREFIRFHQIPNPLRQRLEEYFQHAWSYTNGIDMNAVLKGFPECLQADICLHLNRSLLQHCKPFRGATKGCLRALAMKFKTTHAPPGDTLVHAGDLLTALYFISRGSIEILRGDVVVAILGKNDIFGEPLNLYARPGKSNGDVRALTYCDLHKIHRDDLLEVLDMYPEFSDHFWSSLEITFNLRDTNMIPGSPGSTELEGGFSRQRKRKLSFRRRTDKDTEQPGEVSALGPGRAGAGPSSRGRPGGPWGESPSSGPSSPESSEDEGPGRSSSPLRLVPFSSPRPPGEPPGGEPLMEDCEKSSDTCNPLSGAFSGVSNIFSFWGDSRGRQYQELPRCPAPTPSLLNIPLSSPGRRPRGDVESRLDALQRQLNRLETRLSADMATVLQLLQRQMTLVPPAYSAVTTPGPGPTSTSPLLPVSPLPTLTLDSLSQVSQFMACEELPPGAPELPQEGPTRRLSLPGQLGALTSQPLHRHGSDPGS
row,Compound,"hERG current change (%, negative = inhibition) at 10uM [%]"
1,Cn1c(=O)c(C(=O)CN2CCOCC2)c(N)n(Cc2ccccc2)c1=O,-13.2
2,COc1ccccc1-n1c(SCC(=O)Nc2cccc3ccccc23)nc(O)cc1=O,5.56
3,CCOCCCNC(=O)c1ccc2c(c1)ncn2-c1ccc(CC)cc1,-43.8
4,Cc1ccc(C(=O)NCCc2ccc(S(N)(=O)=O)cc2)o1,16.1
5,O=C(COc1ccc(Br)cc1)Nc1ccc(CN2CCOCC2)cc1,-40.6
6,O=C(CNC(=O)C1COc2ccccc2O1)N/N=C/c1ccc([N+](=O)[O-])cc1 (centres unmarked),-71.8
7,CCOc1cc(C(=S)N2CCCCC2)ccc1OCC(=O)NCc1ccccc1,-31.2
8,O=C(C1CCN(Cc2ccccc2O)CC1)N1CCN(Cc2ccc3c(c2)OCO3)CC1,-23
9,CCC(C)N(CCNC(=O)CC1Oc2ccccc2NC1=O)C1CCCCC1 (centres unmarked),-57.7
10,COc1ccc2oc(C)c(C(=O)NN)c2c1,-1.4
11,COc1ccc(CCn2c(-c3ccco3)nc3nc4ccccc4nc32)cc1,-3.77
12,O=C(NCc1cccs1)c1ccc(CS(=O)Cc2cccc(Cl)c2)o1 (centres unmarked),-39.6
13,CC(=O)c1cccc(NC(=O)C(C)OC(=O)CN2C(=O)NC(C)(C)C2=O)c1 (centres unmarked),23.8
14,COC(=O)c1ccccc1NC(=S)N(Cc1ccc2c(c1)OCO2)Cc1cc2ccc(OC)cc2[nH]c1=O,-13.6
15,CC(=O)Oc1ccccc1C(=O)N(C1CCCCC1)C1CCCCC1,15.3
16,CCCC1(CCC)C(=O)NC(=NCCc2ccc(OC)c(OC)c2)NC1=O,13.4
17,CC(=O)c1ccc(NC(=O)COC(=O)c2ccccc2Sc2ccccc2C#N)cc1,18
18,C=CCNC(=O)CN1CCC(O)(c2ccccc2)CC1,4.87
19,Cc1ccc(NC(=S)NCCN(C2CCCCC2)C2CCCC2)cc1C,-68.1
20,OCc1cn(-c2ccccc2)nc1-c1ccc2c(c1)OCCO2,5.83
21,CC(=O)Nc1ccc(NS(=O)(=O)c2cc(Cl)ccc2Cl)cc1,-14.8
22,COc1ccc(S(=O)(=O)N2CCOC2CNC(=O)C(=O)NCc2ccc3c(c2)OCO3)cc1 (centres unmarked),-25.6
23,COc1ccc(-c2nc3oc4cc(OC)ccc4c(=O)c3c(=O)n2Cc2ccco2)cc1,-27.5

row,Compound,"hERG current change (%, negative = inhibition) at 10uM [%]"
1,CCc1nc(N2CCN(S(=O)(=O)c3ccc(Br)cc3)CC2)c2c(C)c(C)sc2n1,-32
2,O=C(O)c1ccc(Cl)c(S(=O)(=O)N2CCCCCC2)c1,-8.34
3,Cn1c(=O)n(C)c2cc([N+](=O)[O-])c(N3CCN(C(=O)c4cccc(F)c4)CC3)cc21,-32.7
4,O=C(Nc1ccc2c(c1)OCCO2)N1CCN(c2ccc(F)cc2)CC1,-5.49
5,COCCNC(=O)CSc1nc2ccc(N3CCOCC3)cc2c(=O)n1CCc1ccccc1,-55.1
6,COc1ccc(OC)c(CNc2ccc3c(c2)CCC3)c1,20.4
7,CC1CCc2sc(C(=O)NC3CCN(Cc4ccccc4)CC3)cc2C1 (centres unmarked),-54.1
8,Cc1nn(C)c(Cl)c1CN1CCCC(CO)(Cc2cccc(Cl)c2)C1 (centres unmarked),-59.8
9,COc1cccc(OCC(O)CN2CCC(CN3C(=O)c4cccc5cccc(c45)C3=O)CC2)c1.Cl (centres unmarked),-72.3
10,c1ccc2c(c1)nc(Nc1ccc(N3CCCCC3)cc1)c1nncn12,-13.8
11,COCC(C)n1c(SCC(=O)Nc2oc(C)c3c(C)n[nH]c(=O)c23)nc2ccccc2c1=O (centres unmarked),6.9
12,CCN(CC(=O)Nc1ccc(OC(F)F)cc1)C1CCCCC1,-73.5
13,COC(=O)c1ccc(OCC2c3cc(OC)c(OC)cc3CCN2C(C)=O)cc1 (centres unmarked),8.8
14,CC(=O)Nc1ccc(N2CCc3c(C)c(C#N)c4nc5ccccc5n4c32)cc1,8.55
15,O=c1[nH]n2c(=O)c3c([nH]c2c1N=Nc1cccc(Cl)c1)CCCC3,3.75
16,COc1cccc(C(c2c(O)nc(SC)n(C)c2=O)c2c(O)nc(SC)n(C)c2=O)c1,0.717
17,CCOC(=O)CNC(=O)N1CCC(CCOc2ccccc2)(C(=O)OCC)CC1,1.83
18,O=C(Nc1ccccc1N1CCN(C(=O)c2ccccc2)CC1)c1cc2ccccc2o1,9.86
19,O=C(O)C1CC(c2ccccc2)=Nc2ccccc2S1 (centres unmarked),1.43
20,Cc1nc(N2CCN(S(=O)(=O)c3ccc(F)cc3)CC2)c2c(C)c(C)sc2n1,-6.58
21,COCC1CCN(Cc2cn[nH]c2-c2cc(OC)c(OC)c(OC)c2)CC1,-38.1
22,CCOc1ccc(N2C(=O)CN=C2Nc2ccccc2Cl)cc1,-2.73
23,N#CSCC(=O)c1cccc2ccccc12,-24.8

row,Compound,"hERG current change (%, negative = inhibition) at 10uM [%]"
1,Cc1onc(-c2ccccc2Cl)c1-c1nc(-c2ccncc2)no1,-10.9
2,COc1ccccc1C(=O)Nc1ccc2nc3n(c(=O)c2c1)CCCC3,-36.3
3,COc1ccc(/C=C(/NC(=O)c2ccc(C)cc2)C(=O)NCc2ccncc2)cc1,-66.2
4,Cc1nn(C)c(Oc2cccc(Cl)c2)c1C(=O)Nc1ccc(F)cc1,-15.3
5,COc1ccc(S(=O)(=O)Cc2ccc(C(=O)N3CCN(Cc4ccccc4)CC3)o2)cc1,-33.1
6,O=C(c1cc(-c2ccccc2)on1)N1CCN(Cc2ccc3c(c2)OCO3)CC1,-50.1
7,Cc1cccc(NC(=O)CCc2ccc(S(=O)(=O)NC3CCCCC3)cc2)c1,14.4
8,COC(=O)Cc1ccc(NC(=O)c2ccc3c(c2)C(=O)N(Cc2cccnc2)C3=O)cc1,5.83
9,CN(C)S(=O)(=O)N1CCC(CO)(Cc2cccc(C(F)(F)F)c2)CC1,-4.25
10,Cc1cccc(NC(=O)Cn2cnc3c(oc4ccccc43)c2=O)c1,12.5
11,O=C1CCN(Cc2ccccc2)CCN1[C@H](COc1ccccc1)c1ccccc1,-57.9
12,CC(C)(C)OC(=O)N1CCC[C@H]1c1nnc(SCc2c(F)cccc2Cl)o1,2.16
13,O=C(CSCc1ccccc1)N=Nc1c(O)[nH]c2ccccc12,-19.1
14,Cc1ccc(CCNC(=O)C2CCN(c3nn4c(=O)cc(C)nc4s3)CC2)cc1,-33.4
15,O=C(NCCCn1ccnc1)c1cn(-c2ccccc2)nc1-c1ccccc1,-47.1
16,COc1ccc(Nc2nccc(OC)c2C#N)cc1,-38.8
17,COc1ccc(-c2nc3ccc(C(=O)NCCCN4CCOCC4)cc3nc2-c2ccc(OC)cc2)cc1,9.44
18,Cc1ccc(-c2nnc(CSc3nnc(COc4ccccc4)n3-c3ccc(C)cc3)o2)cc1,-7.47
19,CC(NC(=O)C12CC3CC(C1)CC(n1cncn1)(C3)C2)C12CC3CC(CC(C3)C1)C2 (centres unmarked),-61.9
20,COc1ccccc1C1CC(c2ccc(NS(C)(=O)=O)cc2)=NN1S(=O)(=O)c1ccccc1 (centres unmarked),-69.6
21,COc1ccc(C(=O)NCC(=O)NCC2(N(C)C)CCCCC2)cc1OC,3.45
22,Cc1ccc(Sc2ccc([N+](=O)[O-])cc2[N+](=O)[O-])nc1,-19.1
23,NC(=O)CC(NC(=O)c1cccc(Br)c1)c1ccc(NCC2CC2)c([N+](=O)[O-])c1 (centres unmarked),-65.4

row,Compound,"hERG current change (%, negative = inhibition) at 10uM [%]"
1,O=C(Nc1ccc(Cl)cc1Cl)C1CCC(=O)N1Cc1ccccc1Cl (centres unmarked),-2.67
2,CN1CCc2nc(SC(C(=O)O)c3ccccc3)c(C#N)c(-c3cccs3)c2C1 (centres unmarked),19.4
3,O=C(Nc1cccc(Cl)c1)C1CCCCC1,-9.14
4,Cn1nnnc1SCC(=O)N1CCN(c2ccc(Cl)cc2)CC1,-51.2
5,CC1=C(C(=O)OC(C)(C)C)C(c2cccs2)NC(=O)N1 (centres unmarked),-0.0788
6,O=C(O)c1ccc(COc2ccccc2[N+](=O)[O-])o1,14.8
7,C=CCc1ccccc1OCC(O)CN1CCN(c2ccccc2OC)CC1.Cl (centres unmarked),-75.2
8,CC(C)n1cc(CN2CCC(n3nccc3NC(=O)Cc3ccccc3)CC2)cn1,7.82
9,CCn1c(=O)cc(SCC(=O)NCCCN2CCN(c3ccc(F)cc3)CC2)c2ccccc21,-46
10,CCCn1c(=O)c(C(=O)NCCc2ccc(OC)c(OC)c2)c(O)c2ccccc21,10.5
11,COc1cccc(OC)c1OC(=O)/C=C/c1ccc(C)o1,6.2
12,C=C1CCN([C@@H](CC(C)C)C(=O)N2CCCC2)S(=O)(=O)c2ccccc21,-54.7
13,OCCC1CN(Cc2cccc3nccnc23)CCN1C1CCCC1 (centres unmarked),-4.4
14,Cc1nc2cc(Nc3nnc(-c4ccccc4)c4ccccc34)ccc2n1C,-67.2
15,COc1ccc(C2NC(=O)c3ccccc3N2)cc1OC (centres unmarked),13
16,Cc1nc2ccccc2c(=O)n1-c1ccccc1[N+](=O)[O-],17.2
17,Cc1ccc(C(=O)N2CCCC(CCC(=O)N3CCN(c4ccccn4)CC3)C2)cc1C (centres unmarked),-34.9
18,CCOc1ccc(-c2c(C(=O)N/N=C(\C)c3cccs3)nnn2-c2nonc2N)cc1,12.9
19,COC(=O)c1sccc1NC(=S)N1C(C)CCCC1C (centres unmarked),-7.4
20,COc1ccc(-n2c3c(cc(C(=O)NCc4ccco4)c2=O)C(=O)CC(C)(C)C3)cc1,-56.6
